PubChem BioAssay
The source made the active and inactive calls.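 How the source made its calls, unless noted: active means fluorescence slope higher than the sample average by over 3 SD (cut at about -0.22 in these data, passing the limit was not always enough); inactive means the rest.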

Key:
[1] = inhibitors of TNFa-induced NFkB p65 translocation, primary screen, imaging, HUVEC, MLSMR starter and 10KST1 sets (AID 438;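 active means inhibition above 20% together with a positive visual image hit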;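 further: compound added about 3h40 before a 20 min TNFalpha stimulation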;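 on inhibition: signal is the nuclear over cytoplasmic p65 intensity ratio per well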); details: HUVEC TNFa-induced p65 nuclear translocation; cell count: measured here: nuclei count (cytotoxicity indicator), at 2.08 µM; inhibition: at 2 µM, stronger effect = higher value, 0% TNFa-plus-vehicle, 100% no-TNFa wells
[2] = inhibitors of mutant huntingtin aggregation, primary screen, imaging, exon1htt(103Q)mCFP cells, high-content imaging (AID 483;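 active means visual image review flags a hit and inhibition of aggregation exceeds 20%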;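 further: compound exposure lasted 3 days before fixation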;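 on nuclei count: percent of the per-plate median nuclei count of sample wells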); details: exon1htt(103Q)mCFP cell line, aggregate imaging, at 2 µM; inhibition of aggregation: stronger effect = higher value; nuclei count: measured here: cell count, toxicity
[3] = inhibitors of E-selectin induction by TNFa, primary screen, imaging, HUVEC, immunofluorescence, MLSMR starter and 10KST1 sets (AID 487;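 active means visually confirmed hit in the image check and inhibition above 20%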;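 on inhibition: signal is fraction of cell area covered by stained E-selectin grains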;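 on nuclei count: 100% = median nuclei count of all wells on the same plate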); details: HUVEC TNFalpha-induced E-selectin immunofluorescence imaging, at 2 µM; inhibition: stronger effect = higher value; nuclei count: measured here: cell number, toxicity
[4] = biological target: Voltage-gated potassium channel subunit beta-2 (Rattus norvegicus) (UniProt P62483); test: KvBeta enzyme negative modulators, primary screen, biochemical, NADPH fluorescence (AID 622); details: recombinant KvBeta, 4-cyanobenzaldehyde reduction, at 10 µM, stronger effect = higher value;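 further: slope of raw intensity against log time taken from 70 to 1610 s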
Voltage-gated potassium channel subunit beta-2 (Rattus norvegicus), sequence (P62483 whole entry, looked up): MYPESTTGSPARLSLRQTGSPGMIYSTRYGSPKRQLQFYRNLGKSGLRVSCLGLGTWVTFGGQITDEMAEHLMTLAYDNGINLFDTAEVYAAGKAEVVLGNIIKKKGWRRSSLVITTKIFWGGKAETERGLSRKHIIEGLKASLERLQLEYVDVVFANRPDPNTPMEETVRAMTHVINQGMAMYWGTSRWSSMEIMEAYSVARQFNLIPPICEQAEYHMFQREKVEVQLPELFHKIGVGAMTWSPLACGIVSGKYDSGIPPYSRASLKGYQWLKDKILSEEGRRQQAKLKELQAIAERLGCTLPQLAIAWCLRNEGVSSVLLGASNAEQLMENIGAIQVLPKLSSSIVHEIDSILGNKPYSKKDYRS

[5] = biological target: Voltage-gated potassium channel subunit beta-2 (Rattus norvegicus) (UniProt P62483); test: KvBeta positive modulators, primary screen, biochemical, NADPH fluorescence (AID 623;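 active means NADPH fluorescence slope more negative than the mean of all samples by about 3 SD, 99.7% confidence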;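 further: fluorescence intensity change per second fitted from 20 to 320 s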); details: Recombinant KvBeta, NADPH fluorescence decrease slope, 10 min; at 10 µM; stronger effect = lower value
[6] = biological target: Alpha-2C adrenergic receptor (Homo sapiens) (UniProt P18825); test: modulators of alpha2C/GIRK thallium flux, primary screen, cell-based, HEK293 alpha2C/GIRK1/2 (AID 624;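 active means fluorescence slope after compound addition differing from the mean of all screened samples at 99.7% confidence, in either direction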;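 further: slope of fluorescence ratio to pre-addition baseline per second over 15 to 24 s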); details: thallium flux BTC fluorescence, at 10 µM, actives lie on both sides
Alpha-2C adrenergic receptor (Homo sapiens), sequence (P18825 whole entry, looked up): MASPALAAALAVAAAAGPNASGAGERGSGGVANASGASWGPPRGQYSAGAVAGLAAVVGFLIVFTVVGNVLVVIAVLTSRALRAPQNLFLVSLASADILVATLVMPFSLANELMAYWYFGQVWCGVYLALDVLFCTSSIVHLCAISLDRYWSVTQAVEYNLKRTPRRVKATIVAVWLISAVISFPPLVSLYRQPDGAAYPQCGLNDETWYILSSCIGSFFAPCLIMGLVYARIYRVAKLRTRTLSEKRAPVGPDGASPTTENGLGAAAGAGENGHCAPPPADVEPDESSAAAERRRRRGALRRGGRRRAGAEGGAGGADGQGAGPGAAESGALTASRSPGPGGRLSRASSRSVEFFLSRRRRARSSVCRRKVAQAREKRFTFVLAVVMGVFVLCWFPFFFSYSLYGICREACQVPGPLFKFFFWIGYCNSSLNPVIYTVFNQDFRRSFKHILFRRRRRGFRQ

[7] = inhibitors of Sendai virus-induced IRF3 signaling, primary screen, TLR/RLR signaling modifier project, cell-based, Sendai virus stimulus, luciferase, 10K MLSCN set (AID 602276;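 active means inhibition at or above 50% at 10 µM; inactive means inhibition below 50%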;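 further: firefly luciferase from ISG56 promoter only with Renilla not read in this screen; 0% = Sendai virus plus DMSO and 100% = medium plus DMSO without virus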); details: HEK293 RL24 IRF3 luciferase reporter, at 10 µM, stronger effect = higher value
[8] = inhibitors of poly I:C-induced TLR3 signaling, primary screen, cell-based, poly I:C stimulus, luciferase, 10K MLSCN set (AID 602277;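 active means inhibition of the reporter signal at or above 50%; inactive means inhibition below 50%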); details: HEK293-TLR3 RL24 IRF3 luciferase reporter, at 10 µM, stronger effect = higher value

| Structure (SMILES) | cell count [1] | inhibition [1] | inhibition of aggregation [2] | nuclei count [2] [%] | inhibition [3] | nuclei count [3] [%] | fluorescence slope [4] | NADPH fluorescence slope [5] | slope [6] | inhibition [7] | inhibition [8] |
| --- | --- | --- | --- | --- | --- | --- | --- | --- | --- | --- | --- |
| CCOC(=O)c1[nH]c(C)c(C(=O)NC)c1C | 627 | -1.3% (inactive) | 0.2% (inactive) | 105 | -37.7% (inactive) | 103 | -0.563 (inactive) | -1.3e-05 (inactive) | 0.00529 (inactive) | 9.49% (inactive) | 27.6% (inactive) |
| COc1cc(S(=O)(=O)n2nnc3ccccc32)c(OC)cc1Cl | 629 | -3.3% (inactive) | -68.5% (inactive) | 93 | -51.9% (inactive) | 122 | -0.382 (inactive) | 3.8e-05 (inactive) | 0.00868 (inactive) | 13.5% (inactive) | -7.7% (inactive) |
| COc1ccccc1N1CCN(C(=O)c2c(-c3c(Cl)cccc3Cl)noc2C)CC1 | 652 | -11.7% (inactive) | 3.7% (inactive) | 90.6 | -24.6% (inactive) | 110 | -0.377 (inactive) | -2.9e-05 (inactive) | 0.00504 (inactive) | 18.3% (inactive) | 38.3% (inactive) |
| CCOC(=O)CSc1nnc(NC(=O)c2cccc(S(=O)(=O)N3CCCCC3)c2)s1 | 626 | -1.1% (inactive) | -6.5% (inactive) | 107 | 20.8% (inactive) | 102 | -0.37 (inactive) | -9.8e-06 (inactive) | 0.00424 (inactive) | 12.1% (inactive) | 26.3% (inactive) |
| O=C(NCc1ccco1)c1cnc2n(c1=O)CCS2 | 188 | 4.4% (inactive) | 5.7% (inactive) | 66.8 | 7.8% (inactive) | 93.2 | -0.419 (inactive) | -1.2e-05 (inactive) | 0.00633 (inactive) | 10% (inactive) | 2.98% (inactive) |
| COC(=O)CN(c1ccc(C)c(Cl)c1)S(C)(=O)=O | 322 | 4% (inactive) | -11.9% (inactive) | 117 | 13.8% (inactive) | 110 | -0.506 (inactive) | -4.6e-05 (inactive) | 0.00698 (inactive) | 13.7% (inactive) | 19.8% (inactive) |
| O=C(c1ccccc1-c1ccccc1)N1CCN(c2ccccn2)CC1 | 384 | 7.8% (inactive) | -81.8% (inactive) | 17.3 | -93.4% (inactive) | 102 | -0.5 (inactive) | -3.6e-05 (inactive) | 0.00494 (inactive) | 43.1% (inactive) | 26.8% (inactive) |
| Cn1c(SCC(=O)O)nnc1C1CCCCC1 | 396 | 1.6% (inactive) | -3.7% (inactive) | 99.2 | -65.8% (inactive) | 105 | -0.515 (inactive) | -8.3e-06 (inactive) | 0.0074 (inactive) | -46.6% (inactive) | -23.7% (inactive) |
| Cc1ccc(-c2ccc(=O)n(CCC(=O)NCCN3CCCCC3C)n2)cc1 (centres undefined) | 216 | 4.2% (inactive) | -7.7% (inactive) | 86.5 | -4.1% (inactive) | 100 | -0.442 (inactive) | -2.5e-05 (inactive) | 0.00419 (inactive) | 1.11% (inactive) | 2.82% (inactive) |
| O=C(c1ccco1)N1CCN(c2cccc(Cl)c2)CC1 | 665 | -1.9% (inactive) | 5.4% (inactive) | 115 | 24.2% (inactive) | 91.6 | -0.507 (inactive) | -7.7e-05 (inactive) | 0.00406 (inactive) | -26.6% (inactive) | -76.9% (inactive) |
| NC(=O)NC(=O)CSc1cccc(C(F)(F)F)c1 | 570 | -10.9% (inactive) | -3.2% (inactive) | 101 | -77.3% (inactive) | 123 | -0.51 (inactive) | -6.1e-05 (inactive) | 0.00622 (inactive) | 13.4% (inactive) | 18.2% (inactive) |
| CCOc1ccc(Cn2nnc(C(=O)Nc3cc(C)cc(C)c3)c2N)cc1 | 751 | -0.6% (inactive) | 12.1% (inactive) | 100 | -46.9% (inactive) | 108 | -0.521 (inactive) | -2.6e-05 (inactive) | 0.00695 (inactive) | 2.58% (inactive) | 9.37% (inactive) |
| O=C(NCc1ccccc1)C1CCCN1S(=O)(=O)c1cccc2cccnc12 (centres undefined) | 521 | -4.4% (inactive) | -7.9% (inactive) | 67.5 | -42.2% (inactive) | 111 | -0.561 (inactive) | 3.4e-05 (inactive) | 0.00702 (inactive) | 3.4% (inactive) | 34.5% (inactive) |
| CCSc1nc2c(c(=O)[nH]1)C(c1cccnc1)C(C(=O)OC(C)C)=C(C)N2 (centres undefined) | 500 | 3.8% (inactive) | 19.4% (inactive) | 93.1 | -57.7% (inactive) | 103 | -0.475 (inactive) | -1.6e-05 (inactive) | 0.00631 (inactive) | 1.95% (inactive) | 25.7% (inactive) |
| CCOC(=O)c1oc2cccc(OC(C)=O)c2c1C | 306 | 8.1% (inactive) | 11.2% (inactive) | 97.4 | 24.5% (inactive) | 85.9 | -0.607 (inactive) | -4.6e-05 (inactive) | 0.00384 (inactive) | -33.6% (inactive) | -89.8% (inactive) |
| COC(=O)c1ccc2c(c1)nc(C)n2CCO | 360 | -4% (inactive) | -26% (inactive) | 139 | -23.6% (inactive) | 94.3 | -0.315 (inactive) | -2.9e-05 (inactive) | 0.00466 (inactive) | 5.24% (inactive) | 12.5% (inactive) |
| O=C(c1ccc2c(c1)OCO2)N1CCCN(C(=O)c2ccc3c(c2)OCO3)CC1 | 522 | 5% (inactive) | -1.1% (inactive) | 103 | -123% (inactive) | 106 | -0.417 (inactive) | -0.0001 (inactive) | 0.0056 (inactive) | 15.7% (inactive) | 28.5% (inactive) |
| CCOC(=O)c1c(C)c(C(=O)NCCN2CCOCC2)c(C)n1C | 607 | -11.6% (inactive) | 13% (inactive) | 88.4 | 1.3% (inactive) | 103 | -0.496 (inactive) | -8.5e-05 (inactive) | 0.00563 (inactive) | 13.6% (inactive) | 22.1% (inactive) |
| O=C(c1cccc(F)c1)N1CCc2ccccc21 | 490 | 3.5% (inactive) | -1.6% (inactive) | 107 | -9.7% (inactive) | 114 | -0.478 (inactive) | -1.8e-05 (inactive) | 0.0055 (inactive) | 0.0423% (inactive) | 27.3% (inactive) |
